# Experimental data from paper PMC12136788.
# Changes are numbered by the printed parent chain. Over roughly 5,800 sequences, “enrichment r” has its median near 0.54; the highest 2% begin near 16. The sample as a whole holds a higher share of the highest values than the screen did.
# B1: chr11:70485313:70487720:-|CDS|ENSG00000162105|control|control|control (ssRNA)
# RNA: GGGAGUUCUACAGUCCGACGAUCUGGGGCGACGUCACAGAGAUCAAAAGCCCGAUUCUCUCAGGCCCAAAGGCAAACGUUAUUAGUGAAUUGAACUCUAUCCUACAGCAAAUGAACCGAGAGAAAUUGGCAAAGCCGGGGGAACAACAGAGGAUUGAGCAUCA
# B2: chr3:58425360:58425463:+|3pUTR|ENSG00000168297|unk|FALSE|unique (ssRNA)
# RNA: GGGAGUUCUACAGUCCGACGAUCAGACAGCUCCUAGAAACAUUCCUCUUACAGUUCAUUUCUCUAAAGCAUUUUCUGAUUCUUAGAUAACUCCAAUUUUUGCUACCUUUAUCUUAGACAUUAACACUAUAGCCCAAAGCAUAGCAACAGAGGAUUGAGCAUCA
# B3: chr16:66721972:66722075:-|3pUTR|ENSG00000135720|unk|FALSE|unique (ssRNA)
# RNA: GGGAGUUCUACAGUCCGACGAUCUUUUUAAUUCAGUUUUUUAAAAAAACAAAUGUAUUGUGGCUUCCAGUUACCAGGUUGUCUAGGUAAUGACAGUAAACUGACUGUAGAAUGAUAAUUGUGGUAUAGUGACCAAUAGAUGCCCAACAGAGGAUUGAGCAUCA
# B4: chr7:20410151:20410448:+|3pUTR|ENSG00000105855|msi1|total|mutant (ssRNA)
# RNA: GGGAGUUCUACAGUCCGACGAUCACCCGUGUCGUUGCCGCACUUUACUGUAAUAUAUAACUUAUUCCGAUCAGCACCGAAUGCCGAUCCUCUGAAGAGCACUGAUUACACUUUACAGGUACCUGUUAUCCCUACGCUUCCCAGCAACAGAGGAUUGAGCAUCA
# B5: chr11:613205:613595:-|three_prime_utr|ENSG00000185507|control|control|control (ssRNA)
# RNA: GGGAGUUCUACAGUCCGACGAUCCUGCACGUUCCUAUACGGCCCCCCAGACCCAGCUGUCCGGGCCACAGACCCCCAGCAGGUAGCAUUCCCCAGCCCUGCCGAGCUCCCGGACCAGAAGCAGCUGCGCUACACGGAGGAACUCAACAGAGGAUUGAGCAUCA
# B6: chr12:66123492:66123593:-|3pUTR|ENSG00000139233|msi1|FALSE|unique (ssRNA)
# RNA: GGGAGUUCUACAGUCCGACGAUCAUGCUACCCAAUAUCCAGUUAUAAUCAGGCCUCAACGUUCUGUCAGGUAUUAAUAUGGUUAGAAUUGUUCUUACAACUGGUAAUUAUAGUCAAUAGAGAUAAAACAGAUGAUGUACUGACCAACAGAGGAUUGAGCAUCA
# B7: chr7:20410151:20410448:+|3pUTR|ENSG00000105855|msi1|FALSE|unique (ssRNA)
# RNA: B4 RNA with C26U, C27A, C37U, C38A, C66U, C67A, C76U, C77A, C83U, C84A
# B8: chr19:18196783:18197469:-|three_prime_utr|ENSG00000105649|control|control|control (ssRNA)
# RNA: GGGAGUUCUACAGUCCGACGAUCACUACCCGGGCCUGACCCGGCCCCUACCAGCCACGGGCACAAGACCCCUGCUCCUGACUUAGCCCGUCACCCUUAUUUAUUAUUGUAGCUAUUUAUUUAUUUAUUGAAGAUGUCCCCCAGCAACAGAGGAUUGAGCAUCA
# B9: chr4:56461171:56461272:+|3pUTR|ENSG00000128050|msi1|FALSE|bound_elsewhere (ssRNA)
# RNA: GGGAGUUCUACAGUCCGACGAUCCUUCUGUAACCACAGUGACUACAAGUAGUUCUUUCUCUAUUGAAUUAUUAGGUCCAGAAUAGAAGAUGUCAUUGUACACUUUAUUUCCCUCACACUGUGUUAUGCUCUGAUGUGCUAUGCCAACAGAGGAUUGAGCAUCA
# B10: chr19:38730201:38730298:+|3pUTR|ENSG00000130402|msi1_unk|FALSE|overlapping (ssRNA)
# RNA: GGGAGUUCUACAGUCCGACGAUCCAGAGAAUUACUAUUUACUUUAUUAACUUACGGAUUUAUUAUAUAAAUAUAUAUUCACCUAGCAACAUAUCUCUGCCGUCUCUCCUGCUCUCAUAAUGAAGACAUAGCCGAUUCUCUGCCCAACAGAGGAUUGAGCAUCA
# B11: chr19:38730201:38730298:+|3pUTR|ENSG00000130402|msi1_unk|total|mutant (ssRNA)
# RNA: B10 RNA with U83C, A84C, U128C, A129C
# B12: ENSG00000154556:stop:overlap|stop_codon|ENSG00000154556|stop_codon|NA|stop_codon (ssRNA)
# RNA: GGGAGUUCUACAGUCCGACGAUCCUUCUUCCCCAUCAAGAGCAAAAGUUACUCAGGGCUCAACGGCAACCCCUCCAGUGAGUUAGAUUACUGUAGCACUUACAGACAGCACUUGGAUGUCCCUCGGGACUCACCAAGAGCCAUCAACAGAGGAUUGAGCAUCA
# B13: chr12:66123492:66123593:-|3pUTR|ENSG00000139233|msi1|total|mutant (ssRNA)
# RNA: B6 RNA with U83C, A84C, U110C, A111C, U117C, A118C
# B14: ENSG00000115216:stop:overlap|stop_codon|ENSG00000115216|stop_codon|NA|stop_codon (ssRNA)
# RNA: GGGAGUUCUACAGUCCGACGAUCACAAGUUCAAUUUUGCCAGGAACAGUACCCUCAACUCAGCCGCUGUCACCGUCUCCUCUUAGAGCUCACUCGGGCCAGGCCCUGAUCUGCGCUGUGGCUGUCCCUGGACGUGCUGCAGCCCAACAGAGGAUUGAGCAUCA
# B15: chr11:13729208:13729309:+|3pUTR|ENSG00000197601|unk|FALSE|unique (ssRNA)
# RNA: GGGAGUUCUACAGUCCGACGAUCAAAGUUGGUAGAUAUUUGAUUCUUCAUUUUUUGUUUUUUUCAUUAGUUGAAGUGGGUUUUAGUUUUGUUUAAAAUUAUAACCAGCGUAUUUUCACAUCAUUCUGUAAGUUAAAUGAUAUCCAACAGAGGAUUGAGCAUCA
# B16: chr17:48622902:48623135:-|CDS|ENSG00000170689|control|control|control (ssRNA)
# RNA: GGGAGUUCUACAGUCCGACGAUCUACCAGACGCUGGAGCUAGAGAAGGAGUUUCUGUUCAAUAUGUACCUCACCAGGGACCGUAGGCACGAAGUGGCCAGACUCCUCAAUCUGAGUGAGAGACAAGUCAAAAUCUGGUUUCAGCAACAGAGGAUUGAGCAUCA
# B17: chr13:99866285:99866388:+|CDS|ENSG00000125246|unk|FALSE|unique (ssRNA)
# RNA: GGGAGUUCUACAGUCCGACGAUCUAUUCUCUACGCCCGGCAAAAGAUUGUUGUCAUAGCGAAAGCCUUUGGUCUCCAAGCCAUAGAUCUGGUGUACAUUGACUUUCGAGAUGGAGCUGGGCUGCUUAGACAGUCACGAGAAGGCAACAGAGGAUUGAGCAUCA
# B18: ENSG00000198589:be:win_1301|CDS|ENSG00000198589|bound_else_gene|NA|bound_elsewhere_windowed (ssRNA)
# RNA: GGGAGUUCUACAGUCCGACGAUCCAUCUCCUAAGGACAACCCUUCAAUUUUUGUUCAUUCACCACAUGCACUCAUGCUCCAGGAUGUAAAGGCAGUUUUAACACAUUCCAUCCAAAGUGCAAUGCAUUCAAUUGGAGGAGUACCAACAGAGGAUUGAGCAUCA
# B19: chr15:59095394:59095499:+|3pUTR|ENSG00000157450|unk|FALSE|unique (ssRNA)
# RNA: GGGAGUUCUACAGUCCGACGAUCUAAAUACCAUCCUUAAUACUGGGAACAGAAUACAACCCAUAUAAAUCAGAUGCAGGUGGUAGUCACAUCACCAGAGUGAUCAGUAUAAAUUUUCUUGGUGUAUCCUUUUCCUUUCAACACCAACAGAGGAUUGAGCAUCA
# B20: chr1:193029531:193029688:-|CDS|ENSG00000116750|unk|FALSE|unique (ssRNA)
# RNA: GGGAGUUCUACAGUCCGACGAUCUUGAUAUCUUCACUUUUAUAUUUUAUAGGUAAUUAAUAAUGCUUGUGCUACUCAAGCCAUAGUGAGUGUGUUACUGAACUGUACCCACCAGGAUGUCCAUUUAGGCGAGACAUUAUCAGACAACAGAGGAUUGAGCAUCA
# B21: chrX:115010634:115010735:-|CDS|ENSG00000123496|msi1|FALSE|unique (ssRNA)
# RNA: GGGAGUUCUACAGUCCGACGAUCUGGAUCAUCAGAGAACAAGCCUAUCAGAUCCAGUUAUUUCACUUUUCAGCUUCAAAAUAUAGGUGAUGUAAACCAACAAACAACUUCAAAUUCAUUGUUUCUAGUUUAGGCCAUUUACAACAACAGAGGAUUGAGCAUCA
# B22: chr1:193029531:193029688:-|CDS|ENSG00000116750|unk|total|mutant (ssRNA)
# RNA: B20 RNA with U49C, A50C, U83C, A84C, U125C, A126C
# Molecular target: MSI1 full-length (mouse, UniProt Q61474 1-362)
# Sequence (Q61474 whole entry): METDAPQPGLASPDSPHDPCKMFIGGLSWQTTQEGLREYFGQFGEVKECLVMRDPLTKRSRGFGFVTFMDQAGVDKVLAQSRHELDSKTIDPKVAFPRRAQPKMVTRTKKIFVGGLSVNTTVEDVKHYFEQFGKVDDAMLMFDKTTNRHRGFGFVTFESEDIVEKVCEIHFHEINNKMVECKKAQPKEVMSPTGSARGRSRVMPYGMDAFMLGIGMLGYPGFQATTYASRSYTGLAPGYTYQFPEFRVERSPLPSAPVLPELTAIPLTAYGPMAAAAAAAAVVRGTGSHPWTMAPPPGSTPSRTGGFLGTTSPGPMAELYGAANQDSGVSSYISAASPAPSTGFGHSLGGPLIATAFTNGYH
# Experiment: nsRBNS (natural sequence RNA bind-n-seq); RBNS binding buffer (assumed for nsRBNS): 25 mM Tris pH 7.5, 150 mM KCl, 3 mM MgCl2, 0.01% Triton X-100, 500 ug/ml BSA, 20 U/ml SUPERase-In, 4 C; UNK is unkempt and MSI1 is Musashi-1; names of the RNAs are library labels; protein concentration not given here; high values mean tight binding
row,Binder,binding signal [enrichment R]
1,B1,0.762
2,B2,8.08
3,B3,9.43
4,B4,0.529
5,B5,0.649
6,B6,17.7
7,B7,16.1
8,B8,48.8
9,B9,1.03
10,B10,39.3
11,B11,5.81
12,B12,0.595
13,B13,0.303
14,B14,0.763
15,B15,1.97
16,B16,0.411
17,B17,0.39
18,B18,0.284
19,B19,0.744
20,B20,30
21,B21,1.74
22,B22,1.15
